# Source: PubChem BioAssay
# NRP1-CendR mod – modulators of CendR peptide binding to NRP-1, primary screen, biochemical, fluorescence polarization, uHTS. inhibition, % at 25 µM. 0.85% of 360,000 active. Neuropilin-1 (Homo sapiens), O14786. FAM-RPARPAR peptide binding to NRP-1;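 active means inhibition or corrected inhibition above about 18%, plus a signal ratio from 0.5 to 1.5, limit read from the data, passing the limit was not always enough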
# miR122 inh – miR-122 Renilla sensor signal increase in Huh7, primary screen, miR-122 inhibitor project, cell-based, single point, plate reader; activation (reporter increase), % at 12.5 µM; AID 602342, 2012; Huh7 miR-122 Renilla luciferase sensor, 48 h; neutral wells = 0, positive control = 100; 0.3% of 340,000 active;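 active means mean replicate activation score at least 90 and every replicate individually at or above 90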;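 further: higher luciferase means less miR-122 activity so hits act as miR-122 inhibitors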
# RAD52 anneal inh – RAD52 DNA annealing inhibitors, primary screen, biochemical, FRET, single point, set 2; recombinant RAD52 DNA annealing, FRET fluorescence; inhibition, % at 18.7 µM; DNA repair protein RAD52 homolog (Homo sapiens), P43351; 0.46% of 360,000 active;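 active means every replicate showing at least 50% inhibition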
# Target sequence (P43351 whole entry, looked up): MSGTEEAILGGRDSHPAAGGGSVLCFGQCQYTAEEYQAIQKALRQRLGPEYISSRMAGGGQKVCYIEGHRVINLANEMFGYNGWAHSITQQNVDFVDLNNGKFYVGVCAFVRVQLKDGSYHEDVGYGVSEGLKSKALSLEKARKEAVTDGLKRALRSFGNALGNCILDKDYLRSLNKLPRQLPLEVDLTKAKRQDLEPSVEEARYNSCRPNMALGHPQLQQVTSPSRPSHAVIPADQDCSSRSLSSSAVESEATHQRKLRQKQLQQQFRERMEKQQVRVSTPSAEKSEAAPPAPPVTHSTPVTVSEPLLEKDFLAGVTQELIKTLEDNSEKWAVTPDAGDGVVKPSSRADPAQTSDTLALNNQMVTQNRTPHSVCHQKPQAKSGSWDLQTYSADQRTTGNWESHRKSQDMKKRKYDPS
# FID counter – compounds displacing fluorescent DNA intercalator, primary screen, artefact control for HCV NS3 helicase inhibitor project, biochemical, FID fluorescence | DNA fluorescent intercalator displacement | inhibition, % at 7.9 µM | 0.17% of 290,000 active; in the data active means inhibition above about 37%;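 further: higher means more ethidium bromide displaced from hairpin DNA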
# RAD54 inh – inhibitors of human RAD54 branch migration, primary screen, biochemical, fluorescence, single point; RAD54 Holliday junction branch migration, FAM/BHQ fluorescence; DNA repair and recombination protein RAD54-like (Homo sapiens), Q92698; inhibition, % at 10.4 µM; AID 602329, 2012; 0.14% of 360,000 active;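 active means mean normalized replicate activity at least 40 and at least half of replicates scoring 40 or more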;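 further: inhibitors cause a drop in the FAM fluorescence signal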
# N-glyco inh – increase of ERlucT glycosylation luciferase signal, primary screen, N-linked glycosylation inhibitor project, D54 ERlucT cells, luminescence, set 2. D54 ERlucT glycosylation luciferase reporter, 24 h; percent of 100 nM tunicamycin response. 0.23% of 360,000 active. AID 588692, 2011. reporter increase, % at 12.5 µM;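 active means mean luciferase reporter signal, scaled so untreated is 0 and the glycosylation-blocking control 100, at or above a set limit in every replicate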;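 further: luciferase carries N-glycosylation sites so blocking glycosylation raises the light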
# A number is an active result; 0 = inactive; - = no result shown; ! = a repeat was not active; [ ] = remark or other dose. Hits are enriched below; roughly 1.5% of the tested compounds scored in any of these assays.
SMILES,NRP1-CendR mod,miR122 inh,RAD52 anneal inh,FID counter,RAD54 inh,N-glyco inh
CCN(CC)c1ccc(NC(=O)c2cnccn2)cc1S(=O)(=O)Nc1ccc(OC)cc1,0,123,-,0,0,0
CC1CCN(CCCNC(=O)c2cc3c(s2)-c2ccccc2OC3)CC1,0,0,0,0,0,0
Cc1cc(N/C(=N/S(=O)(=O)c2ccc(F)cc2)c2ccccc2)n(-c2ccccc2)n1,0,-,0,0,-,0
CCN(CC)Cc1c(O)ccc2c(C)c(CC(=O)OC)c(=O)oc12,47,0,-,0,0,0
COc1ccc2[nH]c(=O)c(C(c3nnnn3CC3CCCO3)N3CCCCC3)cc2c1 (configuration not stated),26,0,0,0,-,0
CC(CCC(C)C(C)(C)C)[C@@H]1CC[C@H]2C3C[C@H](OS(O)(=S)=S)[C@H]4C[C@H](OS(O)(=S)=S)[C@@H](OS(O)(=S)=S)C[C@]4(C)[C@H]3CC[C@]12C (some centres not stated) (tested in a mixture with another compound),36,0,-,-,110,0
COc1ccc(NC(=O)Nc2ccc3c(c2)CC(=O)N([C@H](C)CO)C[C@H](C)[C@@H](CN(C)Cc2ccncc2)O3)cc1,-,0,0,-,0,-
C=Cc1c(C)c2cc3[nH]c(cc4nc(cc5nc(cc1[nH]2)C(C)=C5CCC(=O)O)C(CCC(=O)O)=C4C)c(C)c3C=C,20!,0,0,-,0,0
Cc1cccc(NS(=O)(=O)c2cccs2)c1,36,0,-,0,0,0
COc1cccc(NC(=O)Nc2ccc3c(c2)C(=O)N(C)C[C@@H](OC)[C@@H](C)CN(C)[C@H](C)CO3)c1,-,-,95,-,0,-
COc1ccc(C(=O)N2C[C@@H]3[C@H](c4ccccc42)[C@H](CO)N3Cc2ccccc2Cl)cc1,-,194[16.7 µM],0,-,0,-
COc1ccc(NC(=O)Nc2ccc3c(c2)C(=O)N([C@H](C)CO)C[C@@H](C)[C@@H](CN(C)Cc2ccc(C(=O)O)cc2)OCCCC[C@H](C)O3)cc1,-,0,0,-,0,-
O=C(O)c1ccccc1CSc1ccccn1,39.7,0,0,0,0,0
C[C@@H]1CN([C@@H](C)CO)S(=O)(=O)c2ccc(C#CC3CCCC3)cc2O[C@H]1CN(C)C(=O)Cc1ccccc1,-,108[16.7 µM],0,-,0,-
Cc1noc(C)c1S(=O)(=O)Nc1ccc2c(c1)C(=O)N([C@H](C)CO)C[C@@H](C)[C@@H](CN(C)S(=O)(=O)c1ccccc1)O2,-,0,0,-,0,-
C[C@@H]1CN([C@H](C)CO)C(=O)c2cccc(NC(=O)c3ccc(-c4nccs4)cc3)c2O[C@@H]1CN(C)Cc1ccc(C(=O)Nc2ccccc2N)cc1,-,203[16.7 µM],0,-,0,-
NC1=C(Cl)C(=O)c2ccc(S(N)(=O)=O)cc2C1=O,0,0,0,-,0,0
c1ccc(Cn2c(CNc3nc4ccccc4n3CCN3CCCCC3)nc3ccccc32)cc1,30,-,-,0,0,0
C[C@H]1CN([C@@H](C)CO)S(=O)(=O)c2ccc(C#CC3CC3)cc2O[C@H]1CN(C)Cc1cncnc1,-,0,-,-,-,-
O=C(N[C@H]1CC[C@H](CC(=O)N2CCN(c3ccccc3)CC2)O[C@@H]1CO)c1ccncc1,-,-,0,-,0,-
C[C@H](O)C#Cc1ccc([C@@H]2[C@H](CO)N3CCCCN(CC4CCOCC4)C[C@@H]23)cc1,-,0,0,-,0,-
CO[C@@H]1CC[C@@H]2CCOc3ccc(C#N)cc3C(=O)N(C)C[C@@H](OC)[C@H](C)C(=O)N(C)C[C@@H]1O2,-,-,0,-,0,-
Cc1noc(C)c1S(=O)(=O)Nc1ccc2c(c1)CC(=O)N([C@@H](C)CO)C[C@H](C)[C@@H](CN(C)C(=O)Nc1cccc3ccccc13)O2,-,0,0,-,0,-
CN(C)CCCNc1nc2cc(-c3ccn[nH]3)sc2c(=O)n1C,0,0,0,-,0,0
Cc1ccc(C)c(C(=O)NC(C)CCc2ccccc2)c1 (configuration not stated),0,0,0,0,-,0
SMILES,NRP1-CendR mod,miR122 inh,RAD52 anneal inh,FID counter,RAD54 inh,N-glyco inh
Cc1ccc(S(=O)(=O)Nc2ccc3c(c2)CC(=O)N([C@H](C)CO)C[C@H](C)[C@H](CN(C)Cc2ccc(C(=O)O)cc2)O3)cc1,-,0,-,-,-,-
COc1cc2c(c(OC)c1OC)C(=O)CO2,18.5,0,0,-,0,0
CCN1CCN(c2cc(C)c3cc(NC(=O)c4ccncc4)ccc3n2)CC1,0,0,0,-,0,0
C[C@H]1CCCCO[C@H](CN(C)Cc2ccncc2)[C@@H](C)CN([C@@H](C)CO)C(=O)c2cc(NC(=O)CCCN(C)C)ccc2O1,-,0,0,-,0,-
CN(Cc1ccccc1)c1nc(N)c([N+](=O)[O-])c(NCc2ccccc2)n1,22.2,0,-,0,0,0
C[C@H](CO)N1C[C@H](C)[C@@H](CN(C)S(=O)(=O)c2cccs2)Oc2ccc(NC(=O)Nc3ccccc3)cc2CC1=O,-,0,0,-,0,-
O=S(=O)(Nc1ccc(Cl)cc1)c1ccc2c(c1)CCO2,0,123,0,0,0,0
COc1ccccc1C#Cc1ccc2c(c1)[C@H]1NCC[C@H]1[C@@H](CO)N2,-,-,54,-,-,-
Cc1ccc(CN2CCN(Cc3c(C)nn(C(C)C)c3C)CC2CCO)o1 (configuration not stated),18,-,0,0,-,0
C[C@@H]1CN([C@H](C)CO)C(=O)c2cc(C#CCc3ccccc3)cnc2O[C@H]1CN(C)C(=O)Cc1cccnc1,-,-,0,-,-,-
CCN(CC)S(=O)(=O)c1cccc2nsnc12,26.6,0,-,0,0,0
COc1ccc2c(C)c(CC(=O)N3CCN(C(=O)C4COc5ccccc5O4)CC3)c(=O)oc2c1 (configuration not stated),0,0,0,0,0,0
CCCNC(=O)Nc1ccc2c(c1)C(=O)N(C)C[C@@H](OC)[C@@H](C)CN(Cc1ccc(-c3ccccn3)cc1)[C@H](C)CO2,-,-,0,-,0,-
O=C(CN(C1CCCCC1)S(=O)(=O)c1ccc(F)cc1)Nc1ccc2c(c1)OCO2,0,246.6,-,0,0,0
CCC(=O)N1CC2(CN(Cc3ccccc3Cl)C2)c2c([nH]c3cc(OC)ccc23)[C@H]1CO,-,-,0,-,-,-
Cc1cc(SCC(=O)c2cc(C)n(C)c2C)nc2ccccc12,42,-,0,0,-,0
O=C(c1cnccn1)N1CC[C@@H]2[C@H]1c1cc(C#Cc3cccnc3)ccc1N[C@@H]2CO,-,0,0,-,0,-
